In PubChem BioAssay (NCATS):
Records with an inconclusive call do not appear. Some compounds were tested as several samples or in several runs, with calls that do not always agree. Active and inactive are the calls of the source. Calls come from the whole dose curve; as a rule, active = well fitted curve in the direction sought with a large enough effect; inconclusive = small, poorly fitted or top-dose-only effect, or another doubt; inactive = no such curve, though single readings can be large; an effect the other way counts as inactive or inconclusive.

Tests used:
CAOV3 = test: Primary qHTS to identify gynecologic anti-cancer compounds using libraries of approved drugs and bioactive compounds (AID 1345084); details: Gynecologic cancer cell panel viability, ATPlite luminescence, 48 h; series mostly up to 57.5 µM; note: nearly all actives have a fitted effect of over 55% in size
In short: (§1)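 Five-point cytotoxicity, 48 h drug exposure at 37 C, 5% CO2, on cells seeded 16 h beforehand. ATP content read by ATPlite luminescence.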

CASKI = test: as above; details: Gynecologic cancer cell panel viability, ATPlite luminescence, 48 h; series mostly up to 57.5 µM
In short: as §1

Es-2 = test: as above; details: Gynecologic cancer cell panel viability, ATPlite luminescence, 48 h; series mostly up to 57.5 µM
In short: as §1

HeLa = test: as above; details: Gynecologic cancer cell panel viability, ATPlite luminescence, 48 h; series mostly up to 57.5 µM
In short: as §1

JEG-3 = test: as above; details: Gynecologic cancer cell panel viability, ATPlite luminescence, 48 h; series mostly up to 57.5 µM
In short: as §1

OV90 = test: as above; details: Gynecologic cancer cell panel viability, ATPlite luminescence, 48 h; series mostly up to 57.5 µM
In short: as §1

PA-1 = test: as above; details: Gynecologic cancer cell panel viability, ATPlite luminescence, 48 h; series mostly up to 57.5 µM
In short: as §1

Tov-21-G = test: as above; details: Gynecologic cancer cell panel viability, ATPlite luminescence, 48 h; series mostly up to 57.5 µM
In short: as §1

Tov112D = test: as above; details: Gynecologic cancer cell panel viability, ATPlite luminescence, 48 h; series mostly up to 57.5 µM
In short: as §1

[1] = Drug repurposing screens with cells derived from glioblastoma tumor samples (AID 1345199); details: GBM patient neurospheres viability, ATP luminescence, 48 h; note: nearly all actives have a fitted effect of over 40% in size
In short: (§2)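 Primary testing used CD133+ neurospheres from four GBM patients, seven concentrations, 48 h exposure and ATP-based viability; confirmation added three slower-growing patient lines.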

Hek293T = test: Primary qHTS to identify gynecologic anti-cancer compounds using libraries of approved drugs and bioactive compounds (AID 1345084); details: Gynecologic cancer cell panel viability, ATPlite luminescence, 48 h, control line for the selectivity index; series mostly up to 57.5 µM; note: nearly all actives have a fitted effect of over 55% in size
In short: as §1

SKOV3 = test: as above; details: Gynecologic cancer cell panel viability, ATPlite luminescence, 48 h; series mostly up to 57.5 µM
In short: as §1

astro = test: Drug repurposing screens with cells derived from glioblastoma tumor samples (AID 1345199); details: viability, ATP luminescence, 48 h; series mostly up to 45.9 µM; note: nearly all actives have a fitted effect of over 40% in size
In short: as §2

[2] = at 45.9 µM (top of the series), tumour line B
[3] = at 45.9 µM (top of the series), tumour line D
[4] = at 46.1 µM (top of the series), tumour line C
[5] = at 46 µM (top of the series), tumour line A
[6] = at 20 µM (top of the series), tumour line C
[7] = at 21.2 µM (top of the series), tumour line B
[8] = at 21.2 µM (top of the series), tumour line D
[9] = at 21.3 µM (top of the series), tumour line A
% is set by controls: 0 for no effect and ±100 for the full control effect; potency is the fitted concentration of half-maximal effect.

c1ccc(-c2ccc(C(c3ccccc3)n3ccnc3)cc2)cc1 (configuration not stated)
active: Potency ([1]; tumour line A) 3.55 µM | Potency ([1]; tumour line D) 11.2 µM
inactive: Potency (CAOV3) | Potency (CASKI) | Potency (Es-2) | Potency (HeLa) | Potency (JEG-3) | Potency (OV90) | Potency (PA-1) | Potency (Tov-21-G) | Potency (Tov112D) | activity, negative = cell killing [1, 2] -29.4%

C#C[C@]1(O)CC[C@H]2[C@@H]3CCC4=CC(=O)CC[C@@H]4[C@H]3CC[C@@]21C
active: Potency (HeLa) 3.55 µM | Potency (PA-1) 17.8 µM
inactive: Potency (CAOV3) | Potency (CASKI) | Potency (Es-2) | Potency (Hek293T) | Potency (JEG-3) | Potency (SKOV3) | Potency (Tov-21-G) | Potency (Tov112D) | activity, negative = cell killing [1, 2] -9.83% | activity, negative = cell killing [1, 3] 3.81% | activity, negative = cell killing [1, 4] -18.8% | Potency (astro)

O=C1[C@H]2CCCC[C@H]2C(=O)N1CCCCN1CCN(c2nsc3ccccc23)CC1
inactive: Potency (CAOV3) | Potency (CASKI) | Potency (Es-2) | Potency (HeLa) | Potency (JEG-3) | Potency (PA-1) | Potency (SKOV3) | Potency (Tov-21-G) | Potency (Tov112D) | Potency (astro)

CC(=O)Oc1ccc(C(=C2CCCCC2)c2ccc(OC(C)=O)cc2)cc1
inactive: Potency (CAOV3) | Potency (CASKI) | Potency (Es-2) | Potency (HeLa) | Potency (Hek293T) | Potency (JEG-3) | Potency (PA-1) | Potency (SKOV3) | Potency (Tov-21-G) | Potency (Tov112D) | activity, negative = cell killing [1, 2] -19.5% | activity, negative = cell killing [1, 3] -13.6% | activity, negative = cell killing [1, 5] -21.3% | Potency (astro)

COc1c2occc2c(OC)c2c(=O)cc(C)oc12
inactive: Potency (CAOV3) | Potency (CASKI) | Potency (Es-2) | Potency (HeLa) | Potency (JEG-3) | Potency (OV90) | Potency (PA-1) | Potency (SKOV3) | Potency (Tov-21-G) | Potency (Tov112D) | activity, negative = cell killing [1, 6] -11.9% | activity, negative = cell killing [1, 7] -15.3% | activity, negative = cell killing [1, 8] -6.87%

CCOC(=O)COc1ccc2c(C)c(CCN(CC)CC)c(=O)oc2c1Cl
inactive: Potency (CAOV3) | Potency (CASKI) | Potency (HeLa) | Potency (Hek293T) | Potency (JEG-3) | Potency (OV90) | Potency (PA-1) | Potency (Tov112D) | activity, negative = cell killing [1, 2] -13.9% | activity, negative = cell killing [1, 4] -21.4% | Potency (astro)
active: Potency (SKOV3) 15.8 µM | Potency ([1]; tumour line A) 11.2 µM

CC(C)(C)CC(C)(C)c1ccc(OCCOCC[N+](C)(C)Cc2ccccc2)cc1
active: Potency (CASKI) 10 µM | Potency (PA-1) 14.1 µM | Potency (SKOV3) 12.6 µM | Potency (astro) 20 µM
25.1 µM (active) and inactive: Potency (CAOV3)
inactive: Potency (Es-2) | Potency (HeLa) | Potency (Hek293T) | Potency (JEG-3) | Potency (Tov112D)

Cc1c(N(C)CS(=O)(=O)O)c(=O)n(-c2ccccc2)n1C
inactive: Potency (CAOV3) | Potency (CASKI) | Potency (Es-2) | Potency (JEG-3) | Potency (OV90) | Potency (SKOV3) | activity, negative = cell killing [1, 6] -2.96% | activity, negative = cell killing [1, 7] -9.28% | activity, negative = cell killing [1, 8] -9.47% | activity, negative = cell killing [1, 9] -23.9% | Potency (astro)

CC1(C)O[C@@H]2C[C@H]3[C@@H]4CCC5=CC(=O)CC[C@]5(C)[C@@]4(F)[C@@H](O)C[C@]3(C)[C@]2(C(=O)CCl)O1
inactive: Potency (CAOV3) | Potency (CASKI) | Potency (Es-2) | Potency (HeLa) | Potency (Hek293T) | Potency (JEG-3) | Potency (PA-1) | Potency (SKOV3) | Potency (Tov-21-G) | Potency (Tov112D) | activity, negative = cell killing [1, 6] -1.51% | activity, negative = cell killing [1, 7] -4.88% | activity, negative = cell killing [1, 8] 2.26% | activity, negative = cell killing [1, 9] 3.38% | Potency (astro)

COc1cccc(CCc2ccccc2OCC(CN(C)C)OC(=O)CCC(=O)O)c1 (configuration not stated)
inactive: Potency (CAOV3) | Potency (CASKI) | Potency (Es-2) | Potency (HeLa) | Potency (Hek293T) | Potency (JEG-3) | Potency (PA-1) | Potency (SKOV3) | Potency (Tov-21-G) | Potency (Tov112D)

CCN(CC)CCOC(=O)C(c1ccccc1)C1CCCCC1 (configuration not stated)
active: Potency ([1]; tumour line A) 20 µM
inactive: Potency (CAOV3) | Potency (CASKI) | Potency (Es-2) | Potency (HeLa) | Potency (Hek293T) | Potency (JEG-3) | Potency (PA-1) | Potency (SKOV3) | Potency (Tov-21-G) | Potency (Tov112D) | activity, negative = cell killing [1, 2] -15% | Potency (astro)

Cc1cccn2c(=O)c(-c3nnn[nH]3)cnc12
inactive: Potency (CAOV3) | Potency (CASKI) | Potency (Es-2) | Potency (HeLa) | Potency (JEG-3) | Potency (OV90) | Potency (PA-1) | Potency (SKOV3) | Potency (Tov-21-G) | Potency (Tov112D) | activity, negative = cell killing [1, 2] -8.75% | activity, negative = cell killing [1, 3] -11.1% | activity, negative = cell killing [1, 5] -23.8% | activity, negative = cell killing [1, 4] -18.6% | Potency (astro)

C[C@@H](CN(C)C)CN1c2ccccc2Sc2ccccc21
active: Potency (SKOV3) 17.8 µM | Potency ([1]; tumour line A) 8.91 µM
inactive: Potency (CAOV3) | Potency (CASKI) | Potency (Es-2) | Potency (HeLa) | Potency (Hek293T) | Potency (JEG-3) | Potency (PA-1) | Potency (Tov-21-G) | Potency (Tov112D) | activity, negative = cell killing [1, 6] 31.6% | activity, negative = cell killing [1, 7] -28.5% | Potency (astro)

C[C@H](O)C(=O)Nc1c(I)c(C(=O)NC(CO)CO)c(I)c(C(=O)NC(CO)CO)c1I
inactive: Potency (CAOV3) | Potency (CASKI) | Potency (Es-2) | Potency (HeLa) | Potency (JEG-3) | Potency (PA-1) | Potency (SKOV3) | Potency (Tov-21-G) | Potency (Tov112D) | activity, negative = cell killing [1, 6] 2.37% | activity, negative = cell killing [1, 7] -6.73% | activity, negative = cell killing [1, 8] -12.3% | activity, negative = cell killing [1, 9] -8%
